This note sets out measurements from PubChem BioAssay AID463173 (ICCB-Longwood Screening Facility, Harvard Medical School, 2010).

Among all 52,000 compounds or so, about 4,300 (8.3%) were called active. The sample holds actives, similar compounds and a random draw of the others, so the mix is not that of the screen. A number with no mark means an inactive call. No stated cut-off is given here; in the data, active means survival mostly below about 52% (no sharp cut-off); inactive means mostly above about 56%.

In this experiment the test system is DeltatarO mutant. Put plainly: growth inhibition of S. aureus wild type versus tarO mutant, primary screen, teichoic acid synthesis inhibitors, RN4220, OD600 (AID 463173). The conditions noted are these: OD600, 18 h, hits give low values, screened at 18.75 µg/mL (by protocol).
Consider `COc1ccc(CC(=O)N2CC(=O)Nc3ccc(F)cc3C2c2ccccc2)cc1` (stereo not given), for which the survival was 79%.

As for `N#Cc1nc2c(nc1C#N)-c1ccccc1C2=O`, the survival was 19% (active).

For the compound `Cc1cccc(NC(=O)C2CCCN(c3nc4ccccc4s3)C2)c1C` (stereo not given), the survival is 83%.

Consider `Cc1ccc(C)c(Nc2nn3c(=O)c4ccc(C(=O)NCc5cccs5)cc4nc3s2)c1`, for which the survival is 65%.

Turning to `CCOc1cccc2c1N[C@@H](c1ccc(C(=O)O)cc1)[C@H]1CC=C[C@@H]21`, the survival was 68%.

As for `COc1ccc(NC(=O)C2CCN(c3ccc(Sc4ccc(C)cc4)nn3)CC2)cc1`, the survival is 74%.

As for `O=C(CCSCc1cnn(-c2ccccc2)c1-n1cccc1)NCc1ccc(Cl)cc1`, the survival is 63%.

Turning to `CCc1ccc(-n2nc3ccc(NC(=O)c4cc(Cl)c(OC)c(Cl)c4)cc3n2)cc1`, the survival is 83%.

`COc1ccc(NC(=O)c2oc3ccccc3c2NC(=O)c2cc(=O)c3cc(Cl)ccc3o2)cc1`: the survival was 54%.

In the case of `Cc1ccccc1Cn1c(-c2cccs2)nc2ccccc21`, the survival is 19% (active).

With `O=C(Nc1sc2c(c1C(=O)N1CCCCC1)CCCC2)c1ccccc1Cl`, the survival was 69%.

For `COC(=O)c1ccccc1NC(=O)c1cc2c(s1)-c1ccccc1OC2`, the survival was 39% (active).

For the compound `CCOC(=O)c1nc(Nc2ccc(C(C)=O)cc2)c2ccccc2n1`, the survival was 49%.

In the case of `O=C(NCc1ccccc1)C(=O)NCC(c1cccs1)S(=O)(=O)c1ccccc1` (stereo not given), the survival was 52% (active).

As for `COc1ccccc1NC(=O)c1c(NCc2ccc(OC)c(OC)c2OC)sc2c1CCCC2`, the survival is 93%.

As to `CC(C)C(OC(=O)c1cccs1)C(=O)NC1CCCC1` (stereo not given), the survival was 96%.

For `O=c1c(-c2ccc(Cl)cc2)c(C(F)(F)F)oc2c(CN3CCCCC3)c(O)ccc12`, the survival is 134%.

Regarding `Cn1c(=S)[nH]c2c(c1=O)C1(CCCC1)Cc1ccccc1-2`, the survival was 80%.

On to `CCCc1nnc(NC(=O)c2nc(S(=O)(=O)Cc3ccc(C)cc3)ncc2Cl)s1`, for which the survival is 47%.

On to `Cc1nc(-c2ccccc2)sc1-c1ccc(SCC(=O)Nc2ccccc2)nn1`, for which the survival is 24%.

Take `O=C1C2C3c4ccccc4C(c4ccccc43)C2C(=O)N1CN1CCOCC1` (stereo not given): the survival was 78%.

Consider `COc1cc(S(=O)(=O)N2CCN(c3ccccc3F)CC2)c(OC)cc1Cl`, for which the survival was 87%.

On to `Cc1nn(CCC(=O)NCc2ccc(N(C)C)cc2)c(=O)c2nn(-c3ccccc3)c(C)c12`, for which the survival was 95%.

For `CCN1CCN(c2nnc(-n3cccc3C(=O)NCc3ccccc3OC)s2)CC1`, the survival is 46% (active).

Consider `COc1ccc(C)cc1S(=O)(=O)Nc1cccc(-c2ccc(N3CCCC3)nn2)c1`, for which the survival was 78%.

`COc1ccc(CCNC(=O)c2ccc3c(c2)CCN3S(=O)(=O)c2ccc(C)cc2)cc1`: the survival is 43% (active).

`COc1cccc(C(=O)CN2CCN(S(=O)(=O)c3ccc(Cl)cc3)CC2)c1`: the survival is 74%.

With `Cc1ccc(COc2ccc(-c3cc(C(F)(F)F)n4nc(C)cc4n3)cc2)cc1`, the survival was 137%.

As to `CCOc1ccc(C2c3c(-c4ccc(C)cc4)n[nH]c3C(=O)N2c2ccc(Cl)cc2)cc1` (stereo not given), the survival was 91%.

As to `COc1cccc(-c2nc3c(C#N)c[nH]n3c2NC2CCCCC2)c1OC`, the survival is 60%.

Regarding `CCCNC(=O)Cn1c(=O)n(CC2CCC(C(=O)NC)CC2)c(=O)c2sccc21` (stereo not given), the survival is 87%.

With `O=c1[nH]c2ccccc2nc1/C=C(\O)c1ccccc1`, the survival is 83%.

As for `COc1ccc(C)cc1NC(=O)CN1C(=O)COc2ccc(S(=O)(=O)N3CCOCC3)cc21`, the survival is 98%.

In the case of `Cc1cc(OC(C)C(=O)N2CCC(c3nc4ccccc4o3)CC2)ccc1Cl` (stereo not given), the survival was 57%.

Consider `CCCn1c(CCC(=O)Nc2cc(OC)cc(OC)c2)nc2cccnc21`, for which the survival is 78%.

As to `Brc1ccc(-c2cc(-c3ccccc3)no2)cc1`, the survival was 74%.

Turning to `CCOC(=O)C(=O)Nc1c(C(=O)Nc2cccc(F)c2)oc2ccccc12`, the survival was 97%.

On to `Cc1ccc(C)c(NC(=O)n2ncc3cc(Cl)ccc32)c1`, for which the survival was 82%.

With `Cc1ccc(Cl)cc1NC(=O)CCc1c(C)nc2c3cccnc3nn2c1C`, the survival was 103%.

As for `COc1ccc(CNC(=O)c2c(O)nc3cc(C)ccn3c2=O)cc1`, the survival is 78%.

On to `CCCN1CCN(CCCNC(=O)c2ccc3c(c2)sc2nc(-c4ccc(C)cc4)cn23)CC1`, for which the survival is 18% (active).

Consider `CCOc1ccccc1NC(=O)Cn1c(=O)n(-c2ccc(Cl)cc2)c(=O)c2oc3ccccc3c21`, for which the survival is 69%.

`Cc1ccccc1NC(=O)Nc1csc2c1CCCC2`: the survival is 29% (active).

Take `COc1ccc(OCC(=O)OCc2cc(=O)n3cc(C)sc3n2)cc1`: the survival is 6% (active).

On to `COc1ccc(CNC(=O)c2ccc(-c3nc(CSc4ccc(C)cc4)c(C)o3)cc2)cc1OC`, for which the survival is -1% (active).

Consider `COc1cc(C(=O)NCC(c2cccnc2)N2CCc3ccccc3C2)cc(OC)c1OC` (stereo not given), for which the survival was 76%.

Turning to `C#CCn1c(COc2ccccc2C)nc2ccccc21`, the survival was 111%.

In the case of `C=Cc1ccc(CN2C(=O)N(c3cccc(Cl)c3)S(=O)(=O)c3ccccc32)cc1`, the survival is 64%.

Turning to `COc1ccc(/C=C/C(=O)Nc2ccc3nc(N4CCC(C)CC4)cc(C)c3c2)cc1`, the survival was 51% (active).

On to `COC(=O)c1ccc(NC(=O)CSc2n[nH]c(-c3ccccc3)n2)cc1`, for which the survival is 88%.

Turning to `COc1cccc(/C=N/n2c(N)nc3ccccc32)c1OC`, the survival is 82%.

Take `Cc1nn(S(=O)(=O)c2ccccc2)c(C)c1S(=O)(=O)N1CCC(C)CC1`: the survival was 72%.

For `COC(=O)c1cc2oc3ccccc3c2n1Cc1c(F)cccc1Cl`, the survival was 118%.

Consider `O=C(Nc1cc2c(cc1C(=O)c1ccccc1Br)OCCO2)c1ccccc1`, for which the survival is 68%.

For the compound `Cc1ccc(NC(=O)c2ccco2)nc1`, the survival was 108%.

`Cc1ccc(N2C(=O)CSC23C(=O)N(CC(=O)NC2CCCCC2)c2ccccc23)cc1` (stereo not given): the survival is 79%.

Consider `COc1ccc(S(=O)(=O)NCCc2sc3nc(-c4ccc(C)cc4)nn3c2C)cc1F`, for which the survival was 72%.

In the case of `NS(=O)(=O)c1ccc(NC(=O)C2CCCO2)cc1` (stereo not given), the survival is 95%.

Consider `COCCn1c(SCC(=O)c2c(C)[nH]c3ccccc23)nc2cc(C(=O)NC(C)C)ccc2c1=O`, for which the survival was 68%.

For the compound `Cc1c(CCC(=O)NCCc2ccccc2F)c(=O)oc2cc(O)ccc12`, the survival is 61%.

For the compound `COc1ccc(-c2noc(CSc3nc4ccccc4[nH]3)n2)cc1OC`, the survival is 62%.

On to `Cc1ccc(Sc2c(C)nn(C(C)(C)C)c2OC(=O)C(C)(C)C)cc1`, for which the survival was -10% (active).

Take `Cc1ccc(-n2nc(C(=O)N(C)c3ccccc3Cl)c3c4ccccc4n(C)c3c2=O)cc1`: the survival was 88%.

Take `CCN(CC)CCn1c2c(c(SCC(=O)Nc3cccc(C(F)(F)F)c3)nc1=O)CCC2`: the survival was 74%.

Take `COc1ccc(CCNC(=O)C2COc3ccccc3O2)cc1` (stereo not given): the survival is 89%.

As for `COc1cccc(C(=O)N2CCC(c3nc4ccccc4s3)CC2)c1`, the survival was 70%.

`COc1ccc(Cn2ccc3nc(C)c(C(=O)Nc4ccc(OC)cc4OC)cc3c2=O)cc1`: the survival is 8% (active).

As for `O=C(CCCn1c(=O)[nH]c2ccccc2c1=O)NCc1ccccc1Cl`, the survival was 123%.

For `O=C1C(=Cc2ccc3c(c2)OCO3)C(=O)c2ccccc21`, the survival is 64%.

For `Cc1cccc(C(=O)NNc2ncnc3c2cnn3-c2ccc(C)cc2C)c1`, the survival is 106%.

In the case of `Cc1ccc(NC(=O)C2CCN(C(=O)c3cnn(-c4ccccc4)c3-n3cccc3)CC2)cc1`, the survival is 93%.

On to `COc1ccc(OC)c2sc(N(Cc3cccnc3)C(=O)c3ccc(C(C)=O)cc3)nc12`, for which the survival is 120%.

As for `COc1ccc(C(=O)NCCSc2ccccn2)cc1`, the survival is 78%.

As for `COc1ccc2c(Sc3ccccc3)c(C(=O)NCc3cc(Br)ccc3OC)[nH]c2c1`, the survival is 95%.

For `CCOc1ccccc1C(=O)NCC(c1ccc(N(C)C)cc1)N1CCc2ccccc21` (stereo not given), the survival was 102%.

On to `O=C(Nc1ccc(Cl)cc1)N1CCN(c2ccc3nnc(-c4ccccc4)n3n2)CC1`, for which the survival is 72%.

Take `CCCOc1ccc(CNC(=O)c2oc3ccc4c(c3c2C)C(=O)CC(C)(CC)O4)cc1` (stereo not given): the survival was 68%.

With `Cc1cc(NC(=O)CSc2nc(-c3ccccc3C)nc3c2c(=O)n(C)c(=O)n3C)no1`, the survival was 67%.

Regarding `CCCc1nn2c(=O)cc(COC(=O)c3cccc(NC(=O)c4ccc(OCC)cc4)c3)nc2s1`, the survival was 0% (active).

For the compound `CC1CCC(NC(=O)c2ccc(CS(=O)(=O)c3cccc(C(F)(F)F)c3)o2)CC1` (stereo not given), the survival is 75%.

Turning to `COc1ccc(CNC(=O)C2CCN(S(=O)(=O)c3ccc(C)cc3)CC2)cc1`, the survival is 56% (active).

On to `CCCc1noc2c1C1=NNC(=O)C1C(C)(C)C2` (stereo not given), for which the survival is 76%.

For the compound `Cc1ccc(-n2nc(C)c3c(C)cc(=O)n(CC(=O)N4CCCc5ccccc54)c32)cc1`, the survival was 80%.

Consider `COc1ccccc1C(=O)Nc1cccc(OCc2cc(=O)n3c4c(sc3n2)CCCC4)c1`, for which the survival was 39% (active).

As to `COc1ccc(C(=O)COC(=O)c2cc(-c3cccs3)nc3ccccc23)cc1`, the survival is 58%.

Regarding `c1ccc(Nc2c(-c3ccccc3)nc3ncccn23)cc1`, the survival was 81%.

`Cc1cc(NC(=O)CSc2ccccc2)no1`: the survival is 88%.

As for `CN(C)c1ccc(CNC(=O)c2cnc3sc(N4CCCC4)nn3c2=O)cc1`, the survival was 67%.

Turning to `CC(C)NC(=O)CSc1nc(-c2ccco2)cc(C(F)(F)F)n1`, the survival was 64%.

In the case of `CCCC(C(=O)NC1CCCC1)N(Cc1ccccc1)C(=O)Cn1nnc(-c2ccc(C)o2)n1` (stereo not given), the survival is 66%.
